Experimental data: PubChem BioAssay (NCATS)
Results filed as inconclusive are left out. Values without a mark were called inactive. The source made the active and inactive calls. Calls follow the shape of the dose curve; as a rule, active = well fitted inhibition curve with a large enough effect; inconclusive = small, poorly fitted or top-dose-only effect; inactive = no such curve, though single readings can be large or run the other way.

Biological target: N-terminal Xaa-Pro-Lys N-methyltransferase 1 (Homo sapiens) (UniProt Q9BV86)
Sequence (Q9BV86 whole entry, looked up): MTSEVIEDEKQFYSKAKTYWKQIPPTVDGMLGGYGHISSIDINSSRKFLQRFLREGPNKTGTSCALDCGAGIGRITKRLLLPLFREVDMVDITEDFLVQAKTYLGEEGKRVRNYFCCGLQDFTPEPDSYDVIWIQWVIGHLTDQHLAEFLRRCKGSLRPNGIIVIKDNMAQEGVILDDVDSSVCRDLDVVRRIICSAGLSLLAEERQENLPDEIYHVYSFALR
Experiment: qHTS Assay for Inhibitors of N-terminal methyltransferase 1 (NTMT1): LOPAC validation of the NTMT1 SAHH-coupled ThioGlo3 Assay (AID 1347143);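 also: SAH from peptide methylation measured as thiol fluorescence via SAHH coupling and ThioGlo3; nearly all actives have a fitted effect of over 70% in size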
Details: recombinant NTMT1, SAHH-coupled ThioGlo3 fluorescence; series mostly up to 114 µM; activity change, negative = inhibition: at the top concentration
Description: Assay Submitter (PI): Rong Huang Ph.D, Purdue University, West Lafayette, IN 47907 The N-terminal methytransferase 1 is the first methyltransferase that methylates protein alpha-N-amines and plays an important role in regulating cell mitosis, chromatin interactions and DNA repair. It is observed to be over-expressed in various cancer patient tissues like malignant melanoma and colorectal cancer tissues. Knockdown of NTMT1 in cancer cells causes cell mitotic defects and enhances sensitivity to DNA damaging chemotherapeutics. […] These critical cellular processes in which NTMT1 is implicated, coupled with emerging links to cellular dysfunction, strengthen the inference that NTMT1 is a compelling novel anticancer target. Progress have been made in understanding the molecular properties of NTMT1 and the biological consequences of protein alpha-N-terminal methylation, but there are no specific small molecule probes available for NTMT1 to fully characterize its MTase activity. To address this unmet need, a panel of assay is created and established to enable quantitative high-throughput screening (qHTS) for novel, potent, and selective small molecule NTMT1 inhibitors. Two orthogonal qHTS that use different reagents (ThioGlo vs. MTaseGlo) are developed for primary robotic screening against the NCATS chemical library of more than 400,000 small molecules. Identified inhibitors are reacquired, validated, and further characterized. […] A pilot screen against the LOPAC library of 1280 compounds is carried out to assess performance of the optimized qHTS in 1536-well plate format. Early Translation Branch (ETB) National Center for Advancing Translational Sciences (NCATS) National Institute of Health (NIH)
Materials: NTMT1 enzyme, substrate SPKRIA, control peptide RCC1-6 is provided by the Huang laboratory. ThioGlo3 Assay: In brief, 125nM NTMT1 enzyme was dispensed into a 1536-well assay plate with Aurora Discovery BioRAPTR Flying Reagent Dispenser (FRD, Beckton-Dickenson). Compounds (at various concentration) or 1uM RCC1-6 (SPKRIA) control were transferred to the assay plate using the Kalypsys 1536-pintool apparatus. After 1 min of room temperature incubation, 1uL of substrate (100uM SAM, 10uM SAHH, 15uM ThioGlo3) was added to the wells bringing the final assay volume to 4uL. Initial (background) fluorescence readout (EX: 340nm, EM: 450nm) was then detected using the PerkinElmer ViewLux microplate imager and a final fluorescence readout was taken after 30 min of room temperature incubation. The data was normalized to the background fluorescence.
% is scaled to controls: 0 for no effect and ±100 for the full control effect; potency is read from the fitted curve at half-maximal effect.

SMILES | activity change, negative = inhibition [%] | Potency
CN(C)CCOC(c1ccccc1)c1ccccc1 | -10.7 | 
CC[C@@]1(O)C(=O)OCc2c1cc1n(c2=O)Cc2cc3c(CN(C)C)c(O)ccc3nc2-1 | 68.1 | 
O=C(C1CCCCC1)N1CC(=O)N2CCc3ccccc3C2C1 (stereo not given) | -9.6 | 
Cc1ccccc1N1C(=O)c2cc(S(N)(=O)=O)c(Cl)cc2NC1C (stereo not given) |  | 79.4 µM (active)
Cc1cnc(C(=O)NCCc2ccc(S(=O)(=O)NC(=O)NC3CCCCC3)cc2)cn1 | -11.9 | 
CC(C)NCC(O)COc1ccc(CCOCC2CC2)cc1 (stereo not given) | -17.2 | 
O=c1c(O)c(-c2ccc(O)c(O)c2)oc2cc(O)cc(O)c12 |  | 35.5 µM (active)
Nc1nnc(-c2cccc(Cl)c2Cl)c(N)n1 | -12.2 | 
Clc1ccc2c(c1)C(N1CCNCC1)=Nc1ccccc1O2 | -16.7 | 
CC(C(=O)O)c1cccc(C(=O)c2ccccc2)c1 (stereo not given) | -11 | 
NC(=O)OCC(COC(N)=O)c1ccccc1 | -3.2 | 
OCCN1CCN(CCCN2c3ccccc3Sc3ccc(C(F)(F)F)cc32)CC1 |  | 44.7 µM (active)
CC1COc2c(N3CCN(C)CC3)c(F)cc3c(=O)c(C(=O)O)cn1c23 (stereo not given) |  | 56.2 µM (active)
NCCc1cnc[nH]1 | -21 | 
COc1nc(C)nc(Cl)c1NC1=NCCN1 | -7.57 | 
Cn1c(=O)c2c(ncn2C)n(C)c1=O | -13.7 | 
CN(C)c1nc(N(C)C)nc(N(C)C)n1 | 4.23 | 
O=C1c2c(O)ccc(O)c2C(=O)c2c(NCCNCCO)ccc(NCCNCCO)c21 |  | 50.1 µM (active)
NS(=O)(=O)c1cc2c(cc1Cl)NCNS2(=O)=O | -10.1 | 
COc1cc2nc(N3CCN(C(=O)C4COc5ccccc5O4)CC3)nc(N)c2cc1OC (stereo not given) |  | 56.2 µM (active)

SMILES | activity change, negative = inhibition [%] | Potency
Clc1ccccc1C(c1ccccc1)(c1ccccc1)n1ccnc1 | -0.573 | 
CCOC(=O)C(C)(C)Oc1ccc(Cl)cc1 | -19.3 | 
NC(CO)C(=O)NNCc1ccc(O)c(O)c1O (stereo not given) |  | 8.91 µM (active)
CN1CCN(CCCN2c3ccccc3Sc3ccc(Cl)cc32)CC1 |  | 44.7 µM (active)
Cc1cn([C@H]2C=C[C@@H](CO)O2)c(=O)[nH]c1=O | -6.88 | 
NC(=O)NO | -15.7 | 
CC(C)Cc1ccc(C(C)C(=O)O)cc1 (stereo not given) | -7.59 | 
COc1ccc(CCN(C)CCCC(C#N)(c2ccc(OC)c(OC)c2)C(C)C)cc1OC (stereo not given) | -20.3 | 
CC(C)(C)C(=O)Oc1ccc(S(=O)(=O)Nc2ccccc2C(=O)NCC(=O)O)cc1 | -10.9 | 
CN(CCOc1ccc(NS(C)(=O)=O)cc1)CCc1ccc(NS(C)(=O)=O)cc1 | -15.1 | 
NCCCCCC(=O)O | 10.2 | 
CN1CCC(=C2c3ccccc3C=Cc3ccccc32)CC1 | -15.9 | 
O=C1Cc2cc(CCN3CCN(c4nsc5ccccc45)CC3)c(Cl)cc2N1 |  | 44.7 µM (active)
CN(C)CCC=C1c2ccccc2C=Cc2ccccc21 | -26.7 | 
CCOC(=O)c1ncn2c1CN(C)C(=O)c1cc(F)ccc1-2 | -5 | 
CC#C[C@]1(O)CC[C@H]2[C@@H]3CCC4=CC(=O)CCC4=C3[C@@H](c3ccc(N(C)C)cc3)C[C@@]21C |  | 11.2 µM (active)
COc1cc2nc(N(C)CCCNC(=O)C3CCCO3)nc(N)c2cc1OC (stereo not given) |  | 39.8 µM (active)
CC[N+](CC)(CC)CCOc1cccc(OCC[N+](CC)(CC)CC)c1OCC[N+](CC)(CC)CC |  | 44.7 µM (active)
O=C1N(c2ccccc2)c2ccccc2C1(Cc1ccncc1)Cc1ccncc1 | -22.2 | 
COc1ccc2c(c1)c(CC(=O)O)c(C)n2C(=O)c1ccc(Cl)cc1 | -13.8 | 
